Consider six compounds from PubChem BioAssay.

Active and inactive are the calls of the source.

The target in one assay is Albumin (Bos taurus) (UniProt P02769). Nature of the assay: bovine serum albumin binders on microarray, profiling panel, artefact control for SMM control protein annotation, biochemical, small-molecule microarray, Alexa647 label, 635/667 nm fluorescence (AID 1118).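 Further: score merges 667 nm emission intensity and signal-to-noise per printed compound spot.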 As to conditions: BSA-A647 binding, fluorescence 635 nm, higher = more signal.
Assay [1] is described as follows: small-molecule microarray binders of probe aXIP, primary screen, biochemical, NeuroSMM set, 635/667 nm fluorescence (AID 1119).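 Further: probe is the protein aXip251-270 applied at 1 µg/mL to compound-printed slides; binding of probe to printed compounds measured as 667 nm fluorescence plus signal to noise.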 As to conditions: higher = more signal, called active from +8 up or from −8 down.
A short description of assay [2]: small-molecule binders of probe aNOTCH3, primary screen, biochemical, small-molecule microarray, 635/667 nm fluorescence (AID 1120).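 Further: probe is a biotin-tagged antibody raised against NOTCH3 rather than NOTCH3 protein; score merges spot fluorescence near 667 nm with spot signal to noise.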 Particulars: higher = more signal.
Assay [3] can be described thus: small-molecule binders of probe aNOTCH2, primary screen, biochemical, small-molecule microarray, 635/667 nm fluorescence (AID 1121).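 Further: score merges feature fluorescence read at 667 nm with its signal to noise.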 As to conditions: higher = more signal.
In assay [4] the target is Carbonic anhydrase 2 (Homo sapiens) (UniProt P00918). Nature of the assay: CAII small-molecule binders, profiling panel, biochemical, small-molecule microarray, Alexa647-labelled CAII (AID 1122). Particulars: CAII-A647 binding fluorescence, higher = more signal.
Assay [5] in a line: COS7 lysate on small-molecule microarray, probe aHis, 635 nm (AID 1123).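 Further: z-score combines 667nm fluorescence intensity with signal-to-noise per printed compound spot.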 As to conditions: COS7 cell lysate, fluorescence, higher = more signal.
The nature of assay [6]: compound binding in COS7 lysate, probe aLAP1, primary screen, cell lysate, small-molecule microarray (AID 1124).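 Further: lysate comes from COS7 cells expressing LAP1 and is applied at 0.3 µg/mL; score merges spot fluorescence near 667 nm with signal-to-noise over triplicate slides.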 As to conditions: probe aLAP1, fluorescence, higher = more signal.
The test system of another assay is Sam68 (KHDRBS1). Nature of the assay: Sam68 small-molecule binders, primary screen, biochemical, small-molecule microarray, 635 nm fluorescence (AID 1125).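 Further: score merges 667 nm channel intensity with signal to noise over triplicate slides.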 As to conditions: small-molecule microarray binding, higher = more signal.
In assay [7] the test system is Chordin-like protein 2 (CHRDL2). Put plainly: CHRDL2 small-molecule binders, primary screen, biochemical, small-molecule microarray, 635 nm fluorescence (AID 1126).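 Further: printed compound slides probed with Chrdl2 protein at 4 µg/mL for 1 h at 4 C; score merges 667 nm emission intensity with signal to noise over three replicate slides.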 Particulars: small-molecule microarray binding, fluorescence 635 nm; higher = more signal.
For assay [8], the target named is Concanavalin-A (Canavalia ensiformis) (UniProt P02866). Put plainly: ConA small-molecule binders, primary screen, artefact control for SMM control protein annotation, biochemical, small-molecule microarray, Alexa647 label, 635 nm (AID 1127).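 Further: z combines 667 nm emission intensity with signal-to-noise across three replicate slides.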 Particulars: ConA-A647 binding fluorescence, higher = more signal.
Assay [9] is described as follows: anti-His antibody binders, primary screen, artefact control for SMM control protein annotation, biochemical, small-molecule microarray, 635 nm fluorescence (AID 1128).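 Further: score merges feature fluorescence with signal-to-noise for each printed compound spot.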 As to conditions: anti-His Alexa647 antibody binding, higher = more signal.
The test system of assay [10] is Human papillomavirus type 1a E7 protein (residues 1-88). Nature of the assay: HPV1a E7 small-molecule binders, primary screen, biochemical, small-molecule microarray, residues 1-88, 635 nm (AID 1129). As to conditions: small-molecule microarray binding, fluorescence 635 nm; higher = more signal.
Assay [11] concerns the target Focal adhesion kinase 1 (Homo sapiens) (UniProt Q05397). Nature of the assay: small-molecule microarray binders of FAK, primary screen, biochemical, 635/667 nm fluorescence, BSA, DTT (AID 1130).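 Further: composite of spot emission at 667 nm and signal to noise over triplicate slides.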 As to conditions: PTK2 binding, 635 nm fluorescence, higher = more signal.
Assay [12] deals with Fibrinogen (Alexa647-labelled). Put plainly: fibrinogen binders on compound microarrays, profiling panel, artefact control for SMM control-protein annotation, biochemical, small-molecule microarray, 635/667 nm fluorescence (AID 1131).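 Further: z-score merges 667 nm fluorescence with per-spot signal-to-noise over triplicate slides.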 Particulars: fibrinogen-A647 binding fluorescence, higher = more signal.
Assay [13] addresses Follistatin (Homo sapiens) (UniProt P19883). Nature of the assay: follistatin binders on small-molecule microarrays, primary screen, biochemical, small-molecule microarray, 635/667 nm fluorescence (AID 1132). Particulars: FST binding, 635 nm fluorescence, higher = more signal.
In assay [14] the target is Fibroblast growth factor 2 (Homo sapiens) (UniProt P09038). Put plainly: FGF2 binders on small-molecule microarrays, primary screen, biochemical, small-molecule microarray, 635/667 nm fluorescence (AID 1133). As to conditions: small-molecule microarray binding, FGF2, fluorescence 635/667; higher = more signal.
Assay [15] in a line: mitochondrial membrane potential change in A549 cells, profiling panel, cell-based, JC-1 fluorescence, basal, 24 h, 100 nL (AID 1138).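 Further: A549 lung adenocarcinoma cells under basal conditions with no added stimulus; test concentration not given here.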 Particulars: higher = more signal.
Another assay deals with Lefty1. Put plainly: Lefty1 binders on small-molecule microarrays, primary screen, biochemical, small-molecule microarray, 635/667 nm fluorescence (AID 1139). Particulars: small-molecule microarray binding, fluorescence 635/667; higher = more signal.
Assay [16] has as its system wheat germ agglutinin (Triticum aestivum), Alexa647-labelled. Put plainly: wheat germ agglutinin binders on compound microarrays, profiling panel, artefact control for SMM control-protein annotation, biochemical, small-molecule microarray, 635/667 nm fluorescence (AID 1140).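 Further: score merges 667 nm feature emission with signal to noise over triplicate slides.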 Particulars: WGA-A647 binding, 635 nm fluorescence, higher = more signal.
The target in assay [17] is Luciferin 4-monooxygenase (Photinus pyralis) (UniProt P08659). Nature of the assay: firefly luciferase enzyme inhibitors, primary screen, biochemical, luminescence, purified enzyme, 2006 set (AID 1141).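 Further: cell-free assay with purified firefly luciferase at 100 ng per well in PBS; test concentration not given here.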 Particulars: SteadyGlo luminescence, 30 min, higher = more signal, called active from +8 up or from −8 down.
Sequence of Luciferin 4-monooxygenase (Photinus pyralis) (P08659 whole entry, looked up): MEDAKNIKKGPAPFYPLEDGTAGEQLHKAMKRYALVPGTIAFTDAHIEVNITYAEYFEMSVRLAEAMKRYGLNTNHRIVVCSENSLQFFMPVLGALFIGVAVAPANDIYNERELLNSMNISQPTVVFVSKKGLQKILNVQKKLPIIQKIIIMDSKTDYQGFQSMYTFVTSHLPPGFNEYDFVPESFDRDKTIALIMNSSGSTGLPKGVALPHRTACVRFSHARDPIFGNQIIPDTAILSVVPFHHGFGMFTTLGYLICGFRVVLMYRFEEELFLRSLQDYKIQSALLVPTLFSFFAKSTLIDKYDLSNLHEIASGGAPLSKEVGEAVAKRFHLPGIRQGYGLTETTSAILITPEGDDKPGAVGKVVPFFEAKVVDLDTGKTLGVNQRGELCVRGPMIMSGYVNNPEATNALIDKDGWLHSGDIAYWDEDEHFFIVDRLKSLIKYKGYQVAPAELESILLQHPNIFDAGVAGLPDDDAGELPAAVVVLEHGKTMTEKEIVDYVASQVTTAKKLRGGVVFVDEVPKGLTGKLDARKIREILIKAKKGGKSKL

Sequence of Concanavalin-A (Canavalia ensiformis) (P02866 whole entry, looked up): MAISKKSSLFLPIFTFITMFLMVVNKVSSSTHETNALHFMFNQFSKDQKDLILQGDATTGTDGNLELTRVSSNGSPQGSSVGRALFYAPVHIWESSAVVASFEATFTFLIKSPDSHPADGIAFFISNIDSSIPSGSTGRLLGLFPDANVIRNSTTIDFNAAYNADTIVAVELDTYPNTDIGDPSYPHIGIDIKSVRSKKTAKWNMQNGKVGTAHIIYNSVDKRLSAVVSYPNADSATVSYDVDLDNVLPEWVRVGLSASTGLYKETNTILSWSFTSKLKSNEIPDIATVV
Sequence of Albumin (Bos taurus) (P02769 whole entry, looked up): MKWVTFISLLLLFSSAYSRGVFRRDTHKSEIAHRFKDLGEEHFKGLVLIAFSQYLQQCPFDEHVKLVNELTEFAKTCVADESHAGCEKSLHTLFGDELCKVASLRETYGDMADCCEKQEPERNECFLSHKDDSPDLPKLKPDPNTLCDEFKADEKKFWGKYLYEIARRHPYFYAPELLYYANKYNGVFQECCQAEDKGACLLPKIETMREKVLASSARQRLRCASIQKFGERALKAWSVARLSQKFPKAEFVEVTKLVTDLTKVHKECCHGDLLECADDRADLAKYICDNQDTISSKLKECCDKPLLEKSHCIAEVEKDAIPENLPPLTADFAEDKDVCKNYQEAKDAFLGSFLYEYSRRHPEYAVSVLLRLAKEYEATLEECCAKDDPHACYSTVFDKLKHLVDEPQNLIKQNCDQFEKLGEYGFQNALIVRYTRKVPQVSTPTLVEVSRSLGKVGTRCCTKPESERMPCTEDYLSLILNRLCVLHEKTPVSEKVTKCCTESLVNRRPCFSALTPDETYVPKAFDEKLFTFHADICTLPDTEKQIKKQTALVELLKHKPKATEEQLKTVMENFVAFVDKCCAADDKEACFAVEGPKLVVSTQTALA
Sequence of Follistatin (Homo sapiens) (P19883 whole entry, looked up): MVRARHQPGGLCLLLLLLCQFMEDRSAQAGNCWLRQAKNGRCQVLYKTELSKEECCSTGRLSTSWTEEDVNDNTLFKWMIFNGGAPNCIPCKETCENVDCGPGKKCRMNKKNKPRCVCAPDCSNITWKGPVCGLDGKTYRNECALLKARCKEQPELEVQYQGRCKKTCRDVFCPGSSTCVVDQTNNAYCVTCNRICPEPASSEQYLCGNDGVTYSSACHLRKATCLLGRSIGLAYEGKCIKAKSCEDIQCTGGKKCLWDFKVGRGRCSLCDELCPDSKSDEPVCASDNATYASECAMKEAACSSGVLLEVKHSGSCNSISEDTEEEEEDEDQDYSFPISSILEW
Sequence of Fibroblast growth factor 2 (Homo sapiens) (P09038 whole entry, looked up): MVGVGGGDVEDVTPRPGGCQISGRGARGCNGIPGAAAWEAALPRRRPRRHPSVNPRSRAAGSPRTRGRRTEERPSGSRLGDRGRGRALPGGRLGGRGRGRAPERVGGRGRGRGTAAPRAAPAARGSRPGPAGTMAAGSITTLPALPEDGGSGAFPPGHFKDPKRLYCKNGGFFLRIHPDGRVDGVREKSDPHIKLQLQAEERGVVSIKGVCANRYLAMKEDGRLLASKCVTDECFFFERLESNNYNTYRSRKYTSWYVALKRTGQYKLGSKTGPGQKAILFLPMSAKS
Sequence of Focal adhesion kinase 1 (Homo sapiens) (Q05397 whole entry, looked up): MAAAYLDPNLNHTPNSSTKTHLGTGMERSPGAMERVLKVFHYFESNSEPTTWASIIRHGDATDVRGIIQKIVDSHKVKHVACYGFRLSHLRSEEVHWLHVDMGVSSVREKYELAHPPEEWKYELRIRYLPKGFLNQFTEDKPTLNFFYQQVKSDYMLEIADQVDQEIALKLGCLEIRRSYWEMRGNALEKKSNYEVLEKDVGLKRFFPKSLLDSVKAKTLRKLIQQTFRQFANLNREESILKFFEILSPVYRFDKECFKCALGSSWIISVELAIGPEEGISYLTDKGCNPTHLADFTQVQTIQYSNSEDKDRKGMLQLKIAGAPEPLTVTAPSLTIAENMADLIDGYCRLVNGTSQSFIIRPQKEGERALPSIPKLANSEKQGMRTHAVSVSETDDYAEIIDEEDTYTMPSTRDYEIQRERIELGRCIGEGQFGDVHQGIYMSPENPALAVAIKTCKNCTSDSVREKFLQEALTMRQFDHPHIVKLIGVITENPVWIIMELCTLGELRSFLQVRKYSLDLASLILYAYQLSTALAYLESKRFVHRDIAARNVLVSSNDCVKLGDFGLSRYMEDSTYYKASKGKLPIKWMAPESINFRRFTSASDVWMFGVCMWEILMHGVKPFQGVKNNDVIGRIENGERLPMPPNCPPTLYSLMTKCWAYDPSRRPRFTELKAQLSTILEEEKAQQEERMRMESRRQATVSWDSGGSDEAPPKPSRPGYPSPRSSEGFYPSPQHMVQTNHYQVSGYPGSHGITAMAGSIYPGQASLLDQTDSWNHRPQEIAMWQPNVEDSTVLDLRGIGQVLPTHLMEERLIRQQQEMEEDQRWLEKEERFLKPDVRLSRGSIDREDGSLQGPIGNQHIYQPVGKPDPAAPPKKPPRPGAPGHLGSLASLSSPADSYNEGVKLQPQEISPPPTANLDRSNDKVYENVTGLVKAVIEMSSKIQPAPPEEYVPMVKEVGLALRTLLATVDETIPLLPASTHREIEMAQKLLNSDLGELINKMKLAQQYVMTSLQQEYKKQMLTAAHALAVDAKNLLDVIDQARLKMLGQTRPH

Take `CC(CCN1CCCCc2nc(C)c(C)cc21)=NO[C@@H](C)c1cc(-c2c(C)cc(C)cc2C)no1`: the composite z-score with Albumin (Bos taurus) was 0.335; in [2] it was -0.231; in assay [3], -0.0904; in [4], -0.079; in assay [5], -0.257; in assay [6] it was 0.197. For the same compound, the composite z-score was -1.33 in the assay with Sam68 (KHDRBS1); -0.734 in assay [7]; -1.84 in [8]; -0.335 in assay [9]; -0.384 in assay [10]; 0.0796 in [11]. In addition, the composite z-score in [12] was -0.317; in assay [13], -0.673; in assay [14] it was -0.682; in the assay with Lefty1, -0.315; in assay [16], -0.547. For the same compound, in assay [1], the composite Z-score was -0.0861 (inactive). Moreover, the z-score is 1.91 in assay [15] and -1.49 (inactive) in [17].

Take `CCCNC(=O)OC[C@H]1O[C@H](CCON=C[C@@H](C)[C@H](OCc2ccccc2)C(C)C)C=C[C@@H]1Oc1ccc(OC)cc1`: the composite z-score was -0.655 with Albumin (Bos taurus); -0.0308 in assay [2]; -0.149 in assay [3]; -0.473 in assay [4]; 0.775 in assay [5]; -0.394 in [6]. The composite z-score with Sam68 (KHDRBS1) is -1.04; in assay [7], 0.379; in assay [8], -0.501; in assay [9], 3.25; in [10], -0.603; in [11], -0.072. The composite z-score in [12] was -0.101; in assay [13], -0.134; in assay [14], -0.0238; with Lefty1, 0.401; in assay [16], -0.199. The composite Z-score in [1] is -0.288 (inactive). Further, the z-score in [15] is 1.63; in assay [17], -1.46 (inactive).

Turning to `COc1ccc(COC(=O)NN=C2C[C@@H](O)[C@@H](O)[C@@H]3[C@@H]4C(=O)N(C[C@@H]5CCCO5)C(=O)[C@@H]4CC[C@H]23)cc1`, the composite z-score is 0.533 with Albumin (Bos taurus); 0.0562 in assay [2]; -0.0811 in [3]; -0.283 in assay [4]; 0.121 in [5]; -0.341 in assay [6]. Moreover, the composite z-score is -0.624 in the assay on Sam68 (KHDRBS1); 0.144 in assay [7]; -0.826 in [8]; -0.156 in assay [9]; -0.309 in assay [10]; 0.0444 in assay [11]. The composite z-score was -0.269 in assay [12]; -1.13 in assay [13]; -0.902 in assay [14]; -1.1 with Lefty1; 0.128 in assay [16]. In assay [1], the composite Z-score was -0.713 (inactive). The results for the z-score in assay [15] and in [17] were -0.252 and 0.917 (inactive), respectively.

Regarding `O=C1C=C[C@@H](O)[C@@H]2[C@@H]3C(=O)N(Cc4ccc5c(c4)OCO5)C(=O)[C@@H]3CC[C@@H]12`, the composite z-score with Albumin (Bos taurus) was 0.147; in assay [2], 0.123; in assay [3], -0.0567; in assay [4] it was -0.137; in [5] it was 0.163; in assay [6], 0.129. Moreover, the composite z-score in the assay with Sam68 (KHDRBS1) amounted to 0.627; in [7], 0.761; in [8], 0.748; in [9], 0.314; in [10], 0.867; in assay [11], 0.185. Besides, the composite z-score was determined as 0.546 in [12]; 0.382 in [13]; 0.569 in assay [14]; 0.585 with Lefty1; 0.0599 in assay [16]. For the same compound, the composite Z-score in assay [1] is -0.88 (inactive). Besides, the values for the z-score in assay [15] and in assay [17] were -0.635 and -0.276 (inactive), respectively.

On to `CCOC(=O)CCN1C(=O)[C@H]2[C@H]3[C@H](O)[C@H](O)CC(=NNC(=O)OCc4ccc(OC)cc4)[C@H]3CC[C@H]2C1=O`, for which the composite z-score with Albumin (Bos taurus) was 0.33; in [2], -0.0328; in assay [3], -0.061; in assay [4] it was -0.0767; in assay [5], 0.205; in [6], -0.0428. Moreover, the composite z-score was 0.576 in the assay with Sam68 (KHDRBS1); 0.382 in [7]; -0.0813 in [8]; -0.0305 in assay [9]; 0.568 in assay [10]; 0.0684 in assay [11]. In addition, the composite z-score is 0.446 in assay [12]; -0.0495 in assay [13]; 0.0077 in assay [14]; 0.161 with Lefty1; 0.282 in assay [16]. Further, in assay [1], the composite Z-score is 0.0321 (inactive). Also, the figures for the z-score in assay [15] and in assay [17] were -0.734 and 0.624 (inactive), respectively.

As for `O=C1CCCC=C1C(O)C1CCCCC1` (stereo not given), the composite z-score with Albumin (Bos taurus) was -0.0548; in assay [2], -0.0325; in assay [3] it was -0.0818; in [4], -0.102; in [5], 0.181; in [6], -0.607. The composite z-score is -0.429 with Sam68 (KHDRBS1); 0.214 in [7]; -0.275 in assay [8]; -0.481 in [9]; -0.568 in assay [10]; -0.365 in assay [11]. For the same compound, the composite z-score in [12] was -0.206; in assay [13], 0.316; in [14], -0.297; in the assay with Lefty1, 0.562; in assay [16], -0.0135. In addition, the composite Z-score in assay [1] was -0.0549 (inactive). In addition, the z-score in [15] was 0.168; in assay [17], -0.376 (inactive).
